Results filed as inconclusive are left out. Calls of active or inactive are those of the source. Unless noted, the call rests on the fitted dose curve; in most records, active means well fitted curve in the direction sought with a large enough effect; inconclusive means small, poorly fitted or top-dose-only effect, or another doubt; inactive means no such curve, though single readings can be large; an effect the other way counts as inactive or inconclusive.

Assay [1] is described as follows: Counterscreen for APE1 Inhibitors: Fluorescent Dye Displacement Validation Assay (AID 1707). Further: potency means the concentration at half of the fitted maximal effect. Summed up:
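Thiazole Orange (250 nM) bound to 50 nM TAMRA-labelled dsDNA with tetrahydrofuran abasic site; displacement by DNA-binding compounds lowers fluorescence. Buffer 50 mM Tris-HCl pH 7.5, 50 mM NaCl, 2 mM MgCl2, 0.01% Tween-20; endpoint read at 480/540 nm.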
Background: A counterscreen serves to expose hits that act by an unwanted route or on another target.

A short description of assay [2]: qHTS for differential inhibitors of proliferation of Plasmodium falciparum line 7G8 (AID 1815).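 Further: parasite growth measured after three days of incubation.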 Further: potency means the concentration at half of the fitted maximal effect.
Assay [3] can be described thus: qHTS for differential inhibitors of proliferation of Plasmodium falciparum line GB4 (AID 1816).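 Further: potency means the concentration at half of the fitted maximal effect; parasite growth measured after 72 h incubation.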 The settings on record: Potency: Plasmodium falciparum GB4 proliferation inhibition. A general note: qHTS replaces the single test concentration by a dilution series.
Assay [4] is described as follows: qHTS for differential inhibitors of proliferation of Plasmodium falciparum line 3D7 (AID 1876). Further: potency means the concentration at half of the fitted maximal effect.
Assay [5] can be described thus: qHTS for differential inhibitors of proliferation of Plasmodium falciparum line D10 (AID 1877).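 Further: parasites grown with compound for 72 h before DNA staining.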 Further: potency means the concentration at half of the fitted maximal effect.
Assay [6] is described as follows: qHTS for differential inhibitors of proliferation of Plasmodium falciparum line Dd2 (AID 1882). Further: nearly all actives have a fitted effect of over 65% in size. Further: potency means the concentration at half of the fitted maximal effect. The settings on record: Potency: Plasmodium falciparum Dd2 proliferation inhibition. The method in brief:
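SYBR Green I DNA fluorescence read-out, ex 485/em 535 nm. Signals were normalized to 0.29 uM artemisinin and DMSO wells, then corrected using vehicle-only plates flanking each stack. Parasite growth ran 72 h in erythrocytes before lysis.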

Assay [7] can be described thus: qHTS for differential inhibitors of proliferation of Plasmodium falciparum line W2 (AID 1883).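 Further: potency means the concentration at half of the fitted maximal effect; parasites grown with compound for 72 h before lysis and staining.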 The settings on record: Potency: Plasmodium falciparum W2 proliferation inhibition.
Assay [8] is described as follows: qHTS for differential inhibitors of proliferation of Plasmodium falciparum line HB3 (AID 1886).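 Further: parasites grown with compound for 72 h before SYBR Green readout.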 Further: potency means the concentration at half of the fitted maximal effect. The settings on record: Potency: Plasmodium falciparum HB3 proliferation inhibition.
For assay [9], the target named is ATP-dependent DNA helicase Q1 (Homo sapiens) (UniProt P46063). Kind of assay: qHTS Validation Assay for Inhibitors of RecQ-Like Dna Helicase 1 (RECQ1) (AID 2353). Summed up:
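50 nM RECQ1T1 preincubated 15 min with compound in Tris pH 8.0 buffer with MgCl2, DTT, Tween-20 and 2.5 ug/ml poly(dI-dC); started with 200 nM TAMRA/BHQ-2 forked duplex and 2 mM ATP. Unwinding read as fluorescence (525/598 nm), two reads 2 h apart.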

Assay [10] can be described thus: High Content Imaging Cell-Based qHTS for Inhibitors of the mTORC1 Signaling Pathway in MEF Cells (AID 2667). Further: potency means the concentration at half of the fitted maximal effect. The method in brief:
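Immunofluorescence for rpS6 phosphorylation in MEFs of Tsc2-/-, p53-/- background rescued with WT Tsc2. Compound exposure lasted 24 hrs. Inhibition was scored against rapamycin-treated control wells.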

For assay [11], the target named is DNA repair nuclease/redox regulator APEX1 (Homo sapiens) (UniProt P27695). Kind of assay: qHTS Validation Assay for Inhibitors of the Human Apurinic/apyrimidinic Endonuclease 1 (APE1) (AID 1705;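 further: TAMRA fluorescence gain over two minutes as APE1 cuts a quenched THF abasic duplex; series mostly up to about 57 µM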). The method in brief:
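Read-out: TAMRA fluorescence (525 nm ex, 598 nm em) from cleavage of a quenched THF abasic-site duplex, 50 nM final; activity taken as intensity change between third and first of three reads 60 s apart.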

The target of assay [12] is RecQ-like DNA helicase BLM (Homo sapiens) (UniProt P54132). Nature of the assay: qHTS Validation Assay for Inhibitors of Bloom's syndrome helicase (BLM) (AID 2364). Further: potency means the concentration at half of the fitted maximal effect. The method in brief:
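Forked 20-bp duplex substrate (200 nM, TAMRA/BHQ-2) plus 2 mM ATP added after 15 min compound preincubation with 50 nM enzyme, pH 8.0, poly(dI-dC) 2.5 ug/ml. Strand separation followed by fluorescence (525/598 nm) over 2 h, normalized to enzyme-free and DMSO controls.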

Assay [13] has as its target Ferritin light chain (Equus caballus) (UniProt P02791). Kind of assay: qHTS Validation Assay for Identification of Novel General Anesthetics (AID 2323). Further: series mostly up to about 77 µM. Summed up:
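10 uM horse-spleen apoferritin + 1-AMA (50% saturated, PBS); cpd pin-transferred, 10 min RT. Ex 380/Em 535 nm endpoint. Activity normalized between free 1-AMA and 1-AMA/apoferritin; 4-parameter Hill fit of concentration-response.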

The nature of assay [14]: Cytometric Cell-Based qHTS for Inhibitors of the mTORC1 Signaling Pathway in MEF (Tsc2-/-, p53-/-) Cells (AID 2660).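 Further: percent of cells above a phospho-rpS6 to PI ratio cutoff in each well; series mostly up to about 38 µM.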 The method in brief: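 Tsc2-/-, p53-/- MEFs (empty vector) exposed to compound 24 h at 37 C, fixed, stained with Alexa-488 anti-phospho-rpS6 Ser235/236 and propidium iodide. Acumen laser scanning; phospho-S6/PI ratio thresholded against 7.5 nM rapamycin, reported as % positive cells.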

The nature of assay [15]: High Content Imaging Cell-Based qHTS for Inhibitors of the mTORC1 Signaling Pathway in MEF (Tsc2-/-, p53-/-) Cells (AID 2666).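 Further: percent of cells scored positive for phospho-rpS6 Ser235/236 immunostaining by imaging.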 The method in brief: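 Cells were plated, dosed with compound after 24 hrs, and incubated another 24 hrs at 37 degree Celsius. Fixed cells were immunostained for phospho-rpS6 Ser235/236 and counterstained, and the normalized signal was scored as % active cells against rapamycin and DMSO controls.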

Assay [16] is described as follows: Cytometry Cell-Based qHTS for Inhibitors of the mTORC1 Signaling Pathway in MEF cells (AID 2668).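 Further: Tsc2-/- p53-/- mouse embryonic fibroblasts stably re-expressing wild-type Tsc2; percent cells positive for phospho-rpS6 Ser235/236 relative to propidium iodide stain; series mostly up to about 38 µM.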 The method in brief:
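Read-out: phospho-rpS6 Ser235/236 immunofluorescence normalized to propidium iodide intensity, scored as % active cells against a rapamycin (7.5 nM) threshold. Cells: Tsc2-/-, p53-/- MEFs stably expressing WT Tsc2, compound-treated 24 hrs at 37 degree Celsius.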

Assay [17] concerns the target Endonuclease 4 (Escherichia coli (strain K12)) (UniProt P0A6C1). Nature of the assay: Counterscreen for APE1 Inhibitors: qHTS Validation Assay for Inhibitors of Endonuclease IV (AID 1708). The method in brief: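 Enzymatic AP-site incision assay using a double-stranded THF substrate labelled with TAMRA and BHQ-2; released fluorescence signals activity. Enzyme 2 nM, substrate 50 nM, 15 min compound preincubation.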

Assay [18] is described as follows: qHTS Assay for Modulators of Human Peripheral Myelin Protein 22 (PMP22) Expression/Activity (AID 1967; active means well fitted curve in the direction sought with a large enough effect in the signal ratio; the % refers to the signal ratio). The method in brief:
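Mouse MSC80 Schwann line, Pmp22 promoter–CBG68 reporter, EF-alpha–CBR internal control. 24h compound exposure, 37 °C/5% CO2, DMEM + 10% FBS. Readout: corrected green/red luminescence ratio, normalized to untreated cells; concentration-response curves fitted and classified.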

Assay [19] in a line: qHTS Assay for Identification of Small Molecule Inducers of Hypoxia Response (AID 2120; active means well fitted curve in the direction sought with a large enough effect in the signal ratio, with a control signal flat, not every such curve was filed as active; the % refers to the signal ratio). The method in brief:
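Induction of beta-lactamase reporter activity was measured in CellSensor HRE-bla ME-180 cells after 17 h compound treatment at 37 degrees C, using CCF4 substrate and the 460nm/530nm emission ratio to derive AC50 values.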

Chain of Ferritin light chain (Equus caballus) (P02791 2-175 limits assumed): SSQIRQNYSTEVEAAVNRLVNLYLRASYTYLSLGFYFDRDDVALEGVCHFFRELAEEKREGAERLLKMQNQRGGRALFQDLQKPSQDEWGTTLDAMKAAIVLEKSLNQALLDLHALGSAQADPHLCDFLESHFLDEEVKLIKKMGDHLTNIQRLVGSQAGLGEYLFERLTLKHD
Chain of DNA repair nuclease/redox regulator APEX1 (Homo sapiens) (P27695 whole entry, looked up): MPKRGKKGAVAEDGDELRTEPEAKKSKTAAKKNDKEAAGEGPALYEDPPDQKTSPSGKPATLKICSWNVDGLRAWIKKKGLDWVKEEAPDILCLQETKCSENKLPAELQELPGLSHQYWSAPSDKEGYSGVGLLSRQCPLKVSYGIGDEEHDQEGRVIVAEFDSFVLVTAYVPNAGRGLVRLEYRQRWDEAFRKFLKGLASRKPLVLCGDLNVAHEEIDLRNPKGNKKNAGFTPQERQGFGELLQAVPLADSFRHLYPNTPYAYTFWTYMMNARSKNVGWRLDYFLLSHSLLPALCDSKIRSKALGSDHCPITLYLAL
Chain of ATP-dependent DNA helicase Q1 (Homo sapiens) (P46063 whole entry, looked up): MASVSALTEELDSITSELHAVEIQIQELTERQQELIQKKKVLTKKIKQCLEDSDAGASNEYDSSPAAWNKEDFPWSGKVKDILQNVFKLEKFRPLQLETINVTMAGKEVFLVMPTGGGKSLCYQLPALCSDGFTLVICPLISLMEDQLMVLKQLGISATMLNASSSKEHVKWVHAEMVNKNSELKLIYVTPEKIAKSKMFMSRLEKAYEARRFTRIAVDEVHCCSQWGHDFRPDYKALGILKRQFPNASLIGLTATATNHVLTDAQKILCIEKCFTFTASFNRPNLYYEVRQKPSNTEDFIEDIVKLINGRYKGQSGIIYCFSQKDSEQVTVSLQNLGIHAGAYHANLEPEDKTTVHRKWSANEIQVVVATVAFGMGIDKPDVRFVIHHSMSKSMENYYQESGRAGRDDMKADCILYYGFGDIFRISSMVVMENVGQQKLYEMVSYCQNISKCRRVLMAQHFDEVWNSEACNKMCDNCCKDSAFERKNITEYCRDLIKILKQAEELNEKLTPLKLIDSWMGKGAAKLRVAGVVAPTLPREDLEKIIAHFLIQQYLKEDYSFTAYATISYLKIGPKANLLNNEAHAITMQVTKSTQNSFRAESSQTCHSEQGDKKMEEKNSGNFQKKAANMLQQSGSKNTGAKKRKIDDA
Chain of RecQ-like DNA helicase BLM (Homo sapiens) (P54132 whole entry, looked up): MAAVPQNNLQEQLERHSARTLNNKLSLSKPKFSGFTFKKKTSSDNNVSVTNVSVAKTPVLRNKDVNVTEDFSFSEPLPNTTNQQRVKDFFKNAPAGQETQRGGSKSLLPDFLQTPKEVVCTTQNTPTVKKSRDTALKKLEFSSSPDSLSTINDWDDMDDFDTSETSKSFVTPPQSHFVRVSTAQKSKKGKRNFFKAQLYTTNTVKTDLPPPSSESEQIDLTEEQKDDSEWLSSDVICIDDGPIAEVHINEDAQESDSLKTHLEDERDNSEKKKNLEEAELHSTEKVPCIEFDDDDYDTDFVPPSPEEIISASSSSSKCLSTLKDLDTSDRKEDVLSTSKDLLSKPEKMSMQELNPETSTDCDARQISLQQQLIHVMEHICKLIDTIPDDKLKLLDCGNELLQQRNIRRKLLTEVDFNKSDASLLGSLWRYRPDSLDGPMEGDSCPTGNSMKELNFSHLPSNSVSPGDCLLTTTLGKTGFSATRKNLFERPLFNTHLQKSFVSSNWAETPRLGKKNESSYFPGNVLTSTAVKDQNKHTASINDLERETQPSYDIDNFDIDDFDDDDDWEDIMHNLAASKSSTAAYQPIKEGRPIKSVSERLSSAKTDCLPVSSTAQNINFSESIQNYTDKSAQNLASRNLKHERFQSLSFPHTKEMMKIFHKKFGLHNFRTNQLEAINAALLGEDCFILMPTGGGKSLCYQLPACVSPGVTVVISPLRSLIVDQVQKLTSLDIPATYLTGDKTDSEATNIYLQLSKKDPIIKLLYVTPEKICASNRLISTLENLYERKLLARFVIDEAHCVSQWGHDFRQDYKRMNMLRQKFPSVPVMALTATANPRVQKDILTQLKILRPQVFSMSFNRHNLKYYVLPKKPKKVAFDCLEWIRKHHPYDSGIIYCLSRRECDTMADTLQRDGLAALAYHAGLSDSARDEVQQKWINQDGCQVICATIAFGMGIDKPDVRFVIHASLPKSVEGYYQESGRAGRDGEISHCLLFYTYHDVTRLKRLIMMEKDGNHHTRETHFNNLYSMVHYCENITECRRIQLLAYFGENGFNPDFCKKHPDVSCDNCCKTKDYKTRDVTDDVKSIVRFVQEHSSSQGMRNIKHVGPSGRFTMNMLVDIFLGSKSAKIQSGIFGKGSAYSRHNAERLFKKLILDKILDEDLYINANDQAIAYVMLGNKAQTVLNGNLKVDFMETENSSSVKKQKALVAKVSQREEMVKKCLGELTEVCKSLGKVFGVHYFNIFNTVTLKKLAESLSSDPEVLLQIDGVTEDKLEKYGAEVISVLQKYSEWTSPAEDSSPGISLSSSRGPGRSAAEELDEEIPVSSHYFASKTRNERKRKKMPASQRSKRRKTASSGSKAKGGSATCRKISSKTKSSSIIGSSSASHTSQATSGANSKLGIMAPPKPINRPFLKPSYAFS

`O=c1[nH]c2ccccc2n1C1CCN(CCCC(c2ccc(F)cc2)c2ccc(F)cc2)CC1`: in [1], the Potency entry is “inactive”. The Potency in assay [2] is 3.98 µM (active); in [3], 8.91 µM (active); in assay [4], 3.16 µM (active); in [5], 7.08 µM (active); in assay [6], 10 µM (active); in assay [7], 2.82 µM (active). Moreover, the Potency in assay [8] was 5.62 µM (active); in [10], 16.5 µM (active). For the same compound, the compound was called inactive in assay [9].

Turning to `CNCCC(Oc1ccc(C(F)(F)F)cc1)c1ccccc1` (stereo not drawn), the compound was classed as inactive in assay [11]. The Potency is 10 µM (active) in [5] and 2.24 µM (active) in [7]. Besides, in [12], the Potency entry was “inactive”.

`COc1ccc(Cc2nccc3cc(OC)c(OC)cc23)cc1OC`: the result in assay [11], in assay [13] and in assay [9] was inactive. In addition, the Potency entry in assay [1], in assay [2] and in assay [6] was “inactive” throughout.

Consider `CC[C@@H](CO)NC(=O)[C@@H]1C=C2c3cccc4c3c(cn4C)C[C@H]2N(C)C1`, for which, in assay [14], the outcome was inactive. Also, the Potency result in assay [15], in assay [10] and in assay [16] was “inactive” each time.

Regarding `COc1ccccc1N1CCNCC1`, the outcome in assay [11], in assay [17], in [18], in [13], in assay [9] and in assay [14] was inactive. Moreover, the Potency entry in [1], in assay [2], in [4], in [6], in assay [8] and in assay [12] was “inactive” throughout. Further, the Potency entry in [15], in assay [10] and in assay [16] was “inactive” throughout.

For the compound `C[C@@H]1O[C@@H](O[C@H]2C[C@@H](O)[C@]3(CO)[C@H]4[C@H](O)C[C@]5(C)[C@@H](C6=CC(=O)OC6)CC[C@]5(O)[C@@H]4CC[C@]3(O)C2)[C@H](O)[C@H](O)[C@H]1O`, the result in assay [14] was inactive. The Potency entry in assay [15], in [10] and in assay [16] was “inactive” each time.

`CC(C)NCC(O)COc1cccc2[nH]ccc12` (stereo not drawn): the Potency entry in assay [12] was “inactive”.

Take `O=c1c(O)c(-c2ccc(O)c(O)c2)oc2cc(O)cc(O)c12`: the Potency is 2.51 µM (active) in assay [1]; 3.55 µM (active) in assay [2]; 2.51 µM (active) in assay [3]; 3.55 µM (active) in assay [4]; 7.08 µM (active) in assay [5]; 8.91 µM (active) in [6]. Besides, the Potency in [7] was 4.47 µM (active); in assay [8] it was 2.82 µM (active); in assay [12], 28.2 µM (active).

On to `CC(C)C(=O)Nc1ccc([N+](=O)[O-])c(C(F)(F)F)c1`, for which the results for the Potency in assay [7] and in [8] were 12.6 µM (active) and 14.1 µM (active), respectively.

With `CN1C[C@H](CNC(=O)OCc2ccccc2)C[C@@H]2c3cccc4c3c(cn4C)C[C@H]21`, the result in [11], in assay [13] and in assay [9] was inactive. Besides, the Potency result in assay [1], in assay [10] and in assay [16] was “inactive” each time. Moreover, the Potency in assay [2] was 5.01 µM (active); in assay [3], 7.08 µM (active); in [4], 2.51 µM (active); in assay [5] it was 11.2 µM (active); in assay [6] it was 10 µM (active); in assay [7], 3.98 µM (active). Also, the Potency in [8] was 11.2 µM (active).

With `N#CC(C#N)=Cc1ccc(O)c(O)c1`, the result in assay [11], in assay [17], in assay [13], in [9] and in assay [14] was inactive. Moreover, the Potency result in assay [1], in assay [6], in assay [15], in assay [10] and in assay [16] was “inactive” each time. Besides, the Potency is 14.1 µM (active) in assay [3] and 12.6 µM (active) in [7].

For the compound `COc1cc2c(c(OC)c1OC)-c1ccc(OC)c(=O)cc1[C@@H](NC(C)=O)CC2`, the result in assay [17] was inactive. For the same compound, the Potency in assay [2] is 11.2 µM (active); in [4], 10 µM (active); in assay [7], 11.2 µM (active).

Regarding `COC[C@H]1OC(=O)c2coc3c2[C@@]1(C)C1=C(C3=O)C2CCC(=O)[C@@]2(C)C[C@H]1OC(C)=O` (stereo partly drawn), the result in [11], in assay [13], in [9] and in assay [14] was inactive. The Potency result in assay [1], in [5], in [12], in assay [15], in assay [10] and in assay [16] was “inactive” in each case. Further, the Potency in [4] was 12.6 µM (active); in assay [6] it was 11.2 µM (active); in [7] it was 11.2 µM (active).

For the compound `OCCN1CCN(CCCN2c3ccccc3Sc3ccc(C(F)(F)F)cc32)CC1`, the Potency is 2.82 µM (active) in assay [2]; 2.51 µM (active) in assay [3]; 2.51 µM (active) in assay [4]; 10 µM (active) in assay [5]; 10 µM (active) in assay [6]; 1.41 µM (active) in assay [7]. Besides, the Potency in [8] is 4.47 µM (active). Also, in assay [13], the outcome was inactive.

Regarding `Cc1cccc(C)c1NC(=O)CN1CCCC1=O`, the compound was classed as inactive in [14]. The Potency result in [15], in assay [10] and in assay [16] was “inactive” each time.

Turning to `CC12CC3CC(C)(C1)CC(N)(C3)C2`, the Potency result in [12] was “inactive”.

`OCCOc1ccccc1`: the result in assay [19] was inactive.

Take `O=c1[nH]cc(F)c(=O)[nH]1`: the Potency in [2] is 7.08 µM (active); in [3] it was 7.94 µM (active); in assay [4] it was 4.47 µM (active); in assay [5], 4.47 µM (active); in [7], 7.94 µM (active); in [8] it was 5.01 µM (active).

Consider `Cc1c(OCC(F)(F)F)ccnc1CS(=O)c1nc2ccccc2[nH]1` (stereo not drawn), for which the Potency in assay [2] was 8.91 µM (active); in assay [3], 10 µM (active); in assay [4], 11.2 µM (active); in assay [5], 12.6 µM (active); in assay [7] it was 10 µM (active); in [8] it was 11.2 µM (active).

As to `Clc1cccc(N2CCNCC2)c1`, the outcome in [11], in assay [17], in assay [13] and in assay [9] was inactive. The Potency result in [1], in assay [4], in assay [5] and in assay [8] was “inactive” each time. In addition, the results for the Potency in assay [3] and in [7] were 12.6 µM (active) and 6.31 µM (active), respectively.

`C[C@]12C/C(=C/O)C(=O)C[C@@H]1CC[C@@H]1[C@@H]2CC[C@@]2(C)[C@H]1CC[C@]2(C)O`: the compound was classed as inactive in [19].

For the compound `CC[N+](CC)(CC)CC`, the call in [11], in [13] and in assay [9] was inactive. Further, the Potency entry in assay [1], in assay [6] and in assay [12] was “inactive” each time. Besides, the Potency in assay [4] and in assay [5] was 11.2 µM (active) in each case.

For `c1ccc2c(c1)Nc1ccccc1S2`, the compound was classed as inactive in assay [19].
